Screening data as filed in PubChem BioAssay.
DT40 TDP1 no CPT = qHTS for Inhibitors of human tyrosyl-DNA phosphodiesterase 1 (TDP1): qHTS in cells in absence of CPT; DT40 Tdp1-/- hTDP1 cells, no CPT, ATP luminescence, 48 h; AID 686978, 2013; actives 15% (n = 420,000); Potency, µM (doses to about 46.2 µM), inactives show top-dose activity change, negative = growth inhibition, hits mostly inhibitors; also: potency is read from the fitted curve at half-maximal effect; % is scaled to controls: 0 for no effect and ±100 for the full control effect; nearly all actives have a fitted effect of over 55% in size
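Luminescent ATP content (CellTiter-Glo) served as the growth readout. Knockout chicken DT40 cells expressing human TDP1 were exposed to compounds without camptothecin for a minimum 48 hr at 37 °C.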
DRD3 agonist = agonists of human D3 dopamine receptor | max activation, % | AID 652048 | D3R DiscoveRx beta-arrestin cells, luminescence, 90 min | P35462 | actives 0.58% (n = 410,000); in the data active = max activation above about 30%; also: 0% is about no effect
Target sequence (P35462 whole entry, looked up): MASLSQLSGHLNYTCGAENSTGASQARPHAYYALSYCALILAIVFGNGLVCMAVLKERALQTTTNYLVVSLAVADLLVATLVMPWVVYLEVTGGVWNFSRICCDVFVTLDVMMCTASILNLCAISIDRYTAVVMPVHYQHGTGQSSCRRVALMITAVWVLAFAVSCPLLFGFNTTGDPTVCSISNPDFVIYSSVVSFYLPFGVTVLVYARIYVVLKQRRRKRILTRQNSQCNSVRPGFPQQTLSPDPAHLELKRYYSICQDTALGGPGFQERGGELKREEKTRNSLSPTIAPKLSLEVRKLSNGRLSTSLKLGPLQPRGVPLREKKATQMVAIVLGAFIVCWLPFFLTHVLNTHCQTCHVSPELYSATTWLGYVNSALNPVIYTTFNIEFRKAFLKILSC
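Agonist-mode cell screen: cells plated at 1500/well and incubated overnight at 37 °C, then exposed to library compounds for 90 min at 37 °C. Detection reagent was added for 30–60 min at room temperature, and luminescence was read.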
TDP1 cell CPT = DT40-hTDP1 cell growth loss with CPT; actives 12% (n = 420,000); chicken DT40 Tdp1-/-;hTDP1 cells + 20 nM CPT, ATP luminescence, 48 h; Potency, µM (titrated, usually from 46.2 µM), without a hit: at the highest dose activity change, negative = growth inhibition, actives largely listed as inhibitors; also: potency is read from the fitted curve at half-maximal effect; % is scaled to controls: 0 for no effect and ±100 for the full control effect; nearly all actives have a fitted effect of over 55% in size
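Chicken DT40 Tdp1-/- cells stably complemented with human TDP1 were seeded at 400 cells/well in medium containing 20 nM camptothecin, exposed to pin-transferred compounds, and grown at 37 °C for at least 48 hr. Viability was read as ATP luminescence.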
IL1B secr inh = blocks inflammasome-driven IL-1 beta release; activity change, % at 57.5 µM; actives 4.7% (n = 360,000); THP-1 LPS/ATP IL-1B secretion, AlphaLISA, 16 h; stronger effect = lower value; in the data active = activity change below about -50%; inconclusive = mostly about -30% to -49%; also: % is scaled to controls: 0 for no effect and ±100 for the full control effect
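THP-1 cells pretreated 1 hr with compounds (up to 57.5 uM final), then stimulated with LPS (250 ng/mL final) plus ATP (1.25 mM final); secreted IL-1B measured by AlphaLISA after 16 hr, decreased signal indicating inhibition.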
ClpP mod = qHTS Assay for Activators of ClpP; ATP-dependent Clp protease proteolytic subunit (Bacillus subtilis (strain 168)), P80244; purified B. subtilis ClpP, FRET peptide cleavage, 20 min; Potency, µM (highest dose often 57.5 µM), for inactives: top-dose activity change, negative = active; actives 1.9% (n = 340,000); AID 651965, 2013; active = well fitted falling curve with a large enough effect; inconclusive = small, poorly fitted or top-dose-only effect; inactive = no such curve, though single readings can be large or run the other way; also: potency is read from the fitted curve at half-maximal effect; the source files actives as falling curves though it sought activators and does not explain the sign; nearly all actives have a fitted effect of over 65% in size
Target sequence (P80244 whole entry, looked up): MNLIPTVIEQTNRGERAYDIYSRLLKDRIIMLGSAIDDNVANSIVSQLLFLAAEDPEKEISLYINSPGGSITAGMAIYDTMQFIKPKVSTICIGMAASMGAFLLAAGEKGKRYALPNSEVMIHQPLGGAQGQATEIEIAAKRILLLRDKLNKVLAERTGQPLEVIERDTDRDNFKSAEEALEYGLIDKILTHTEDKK
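Purified B. subtilis ClpP, 10 microg/mL final in Tris/HCl pH8 with KCl, BSA, glycerol and Tween-20, cleaved an Abz/nitrotyrosine-quenched decapeptide. Fluorescence (ex 320, em 430) was read at 0 and 20 min at room temperature. Delta was normalized to 5.8 microM ADEP and DMSO/no-enzyme controls.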
D3 antag = blocks the human D3 dopamine receptor | P35462 | D3R cells, DiscoveRx beta-arrestin luminescence, antagonist mode; stronger effect = lower value | max response, negative = inhibition, % | actives 2.5% (n = 360,000) | AID 652054; in the data active = max response below about -50%; inconclusive = no clear call, values can overlap the other calls; also: % is scaled to controls: 0 for no effect and ±100 for the full control effect
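Cells expressing the human receptor were seeded at 1500 cells/well, incubated overnight at 37 degrees C in 5% CO2, then exposed to library compounds with dopamine controls for 90 minutes at 37 degrees C before luminescent detection.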
* marks the source's active call; other numbers are inactive results; i = inactive; ? = inconclusive; / = no result given; ! = not active in a repeat. The list is not random: actives were taken first. Their share in the collection is about 21%. Unless noted, calls follow the shape of the dose curve; as a rule, active = well fitted inhibition curve with a large enough effect; inconclusive = small, poorly fitted or top-dose-only effect; inactive = flat fitted curve, though single readings scatter.

SMILES | DT40 TDP1 no CPT | DRD3 agonist | TDP1 cell CPT | IL1B secr inh | ClpP mod | D3 antag
CCOc1cccc(-c2cnc3cccnn23)c1 | 10µM* | 6 | ? | -12 | 5% | 55
Cn1c(=O)c2cc(NC(=O)Cc3cccc4ccccc34)ccc2n1-c1ccccc1 | 21µM* | -12 | 16µM* | 30 | 5% | -7
Cc1noc(C)c1C(=O)Nc1nc2ccc(F)cc2s1 | -25% | -2 | 4% | 25 | 2% | 3
Cc1nc2ccccc2c(=O)n1-c1ccc(NC(=O)c2cccc([N+](=O)[O-])c2)cc1 | 21µM* | -13 | 18µM* | / | 1% | /
COc1ccc(-n2ncc(C(=O)N3CCN(Cc4ccccc4)CC3)c2C2CCN(C(=O)OC(C)(C)C)CC2)cc1 | 21µM* | 2 | 13µM* | / | 0% | /
Cc1ccc2nc3c(cc(C(=O)NC4CCS(=O)(=O)C4)n3Cc3ccccc3)c(=O)n2c1 (centres undefined) | ? | 6 | ? | -9 | 4% | 8
CC(C)c1ccc(-n2c(-c3ccccc3)c[n+]3c2CCc2ccccc2-3)cc1 | 0.033µM* | 2 | 0.0073µM* | -114* | / | -4
Cc1ccc(N(C)C(=O)c2cnc(N3CCOCC3)c3ccccc23)cc1C | ? | 9 | 23µM* | / | -4% | /
COC(=O)/C=C1\OCc2cc(OC)c(OC)cc21 | -2% | 8 | 9% | -9 | -2% | 11
COc1ccccc1C=C1CCc2ccccc2C1=O | ? | 9 | ? | -7 | 2% | 13
CC(C)Sc1n[nH]c(=O)n1-c1ccccc1 | -11% | 4 | 2% | 16 | 0% | 0
COc1ccc(C(=O)OCC(=O)N2CCCCCC2)cc1S(=O)(=O)N1CCOCC1 | 17% | 3 | -11% | 12 | 0% | 0
Cc1cc(Br)ccc1SCC(=O)OCC(O)=C(C#N)c1nc2ccccc2[nH]1 | 4.6µM* | 8 | 4.6µM* | -102* | -7% | 10
O=C(Cn1c(=O)n(Cc2ccc3c(c2)OCO3)c(=O)c2oc3ccccc3c21)Nc1ccccc1 | -29% | 6 | -21% | / | ? | /
COc1ccc(C(=O)N2CCC3(CCCN(Cc4ccc(C#N)cc4)C3)CC2)cc1 | 18µM* | / | -26% | / | / | /
O=C(O)COCC(=O)N1CCc2c([nH]c3ccccc23)C1C(F)(F)F (centres undefined) | 18% | 1 | -5% | -6 | -1% | 0
COc1cc(O)c(CC=C(C)C)c(O)c1C(=O)CCc1ccc(O)cc1 | 21µM* | 24 | 21µM* | 8 | -3% | 111
Cc1ccc(CCC(=O)Nc2ccc(Cl)cc2)o1 | -4% | -9 | -18% | -5 | / | -4
CC1(C)OCC(CNC(=O)c2[nH]c(C(F)(F)F)nc2-c2ccccc2)O1 (centres undefined) | 3% | 1 | -14% | -8 | -11% | 0
CCCCSc1nnc(-c2ccccc2)c2ccccc12 | ? | -3 | ? | -6 | -2% | 71
CC(=O)c1cccc(CN2CCCC(C(=O)Nc3cccc(-n4cccn4)c3)C2)c1 (centres undefined) | 23µM* | -9 | ? | i | 1% | ?
CN1CCN(C(=O)/C(=C/c2ccc([N+](=O)[O-])cc2)NC(=O)c2ccccc2)CC1 | 7% | -1 | 14% | 13 | / | -7
CC1=NNC(=O)C1Oc1ccccc1 (centres undefined) | 0% | 11 | -5% | 13 | / | 8
CC(C)C(=O)Nc1ccc(NC(=O)c2cccc(F)c2)cn1 | ? | 0 | -12% | -60* | 2% | -1
Cc1cc(Cl)c(OCCn2ccnc2)c(Br)c1 | ? | -3 | 12µM* | 9 | 0% | 7
SMILES | DT40 TDP1 no CPT | DRD3 agonist | TDP1 cell CPT | IL1B secr inh | ClpP mod | D3 antag
CCCCn1c(N)c(N(CCOC)C(=O)CSCc2ccc(Cl)c(Cl)c2)c(=O)[nH]c1=O | ? | -11 | -26% | -13 | -5% | -15
CCN1CCCC1CNC(=O)c1cc2c(OC)cccc2[nH]1 (centres undefined) | -17% | -5 | -24% | 0 | 4% | -17
O=S(=O)(Nc1cccc(S(=O)(=O)N2CCOCC2)c1)c1cccs1 | -2% | 3 | 5% | 9 | -2% | -1
COc1ccc(-c2cc(CCC(=O)N3CCN(c4cc(C)ccc4C)CC3)[nH]n2)cc1 | 23µM* | 11 | ? | -5 | 0% | 63
CCOC(=O)c1ccccc1NC(=O)/C=C/c1cc(OC)c(OC)c(OC)c1 | 6.5µM* | 3 | -20% | -7 | 17% | 9
Cc1cc(C(=O)Nc2ccc(Cl)cc2)c(C)n1Cc1cccs1 | 8.2µM* | -11 | ? | / | / | ?
Oc1ccc(/C=N/Nc2nc(-c3ccc(Cl)cc3)cc(C(F)(F)F)n2)cc1 | ? | 7 | ? | -99* | -6% | 66
NC(=O)c1nsc(C(=O)N(c2ccc(Cl)cc2)C(C(=O)NCC2CCCO2)c2cccs2)c1N (centres undefined) | ? | -2 | ? | -83* | 4% | 2
CC(C)(C)OC(=O)N1CCc2nc(N3CCN(c4ncccn4)CC3)ncc2C1 | -26% | 7 | -11% | / | ? | /
C=CCN1CCN(C(c2ccccc2OC)c2nnnn2C(C)(C)C)CC1 (centres undefined) | -3% | -2 | 2% | 19 | / | -8
COc1ccc(C(=O)C(C)OC(=O)c2cccc(S(=O)(=O)Nc3cc(Cl)c(OC)cc3OC)c2)cc1 (centres undefined) | 21µM* | -12 | 23µM* | -6 | -2% | -9
Cc1sc(NC(=O)CN2CCOCC2)nc1-c1ccc2c(c1)CCN2S(=O)(=O)c1ccccc1 | 9.2µM* | 3 | 21µM* | -2 | -3% | 7
CCN(CCCNC(=O)CCCn1c(=O)[nH]c2ccccc2c1=O)c1cccc(C)c1 | 21µM* | 1 | ? | ? | -5% | 26
Cn1c(CC(=O)NNC(=O)c2ccccc2[N+](=O)[O-])nc2ccccc21 | -7% | 0 | 9% | 26 | -1% | -2
CC(=O)Nc1cccc(-c2ccnc3c2CC(C)(C(=O)Nc2ccc(Cl)cc2)O3)c1 (centres undefined) | 4.1µM* | -15 | 1.6µM* | -20 | -26% | -24
CN(CC(=O)Nc1c(Cl)cccc1Cl)C(=O)CNC(=O)c1ccc2ccccc2c1 | ? | 4 | -30% | -2 | -13% | 0
CNc1nc(-c2cccc(C(=O)N(C)C)c2)cn2ccnc12 | -5% | 1 | -4% | 0 | -3% | 0
